# Test results reported in the supplement of paper PMC10681739.
# Tests used:
# ETS1 [1] = target: T1, ETS1 (UniProt P14921); experiment: ETS1 binding intensity (PBM fluorescence), ETS1 alone (arbitrary fluorescence units); higher = stronger binding; settings: ETS1 concentration 1 nM; RUNX1 concentration 0 nM
# T1 sequence: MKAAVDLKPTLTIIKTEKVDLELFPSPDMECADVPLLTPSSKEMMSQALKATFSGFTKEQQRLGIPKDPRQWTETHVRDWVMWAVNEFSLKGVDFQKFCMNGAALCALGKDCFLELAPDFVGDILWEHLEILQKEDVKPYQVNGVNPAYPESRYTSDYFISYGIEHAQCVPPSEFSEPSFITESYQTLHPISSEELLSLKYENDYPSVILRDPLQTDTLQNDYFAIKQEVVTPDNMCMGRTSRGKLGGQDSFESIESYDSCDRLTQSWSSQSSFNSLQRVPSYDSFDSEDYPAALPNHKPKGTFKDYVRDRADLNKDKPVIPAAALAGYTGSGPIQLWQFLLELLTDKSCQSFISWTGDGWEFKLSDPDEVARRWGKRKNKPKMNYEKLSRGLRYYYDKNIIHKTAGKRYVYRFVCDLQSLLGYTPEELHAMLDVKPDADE
# RUNX1 [2] = target: RUNX1 (UniProt Q01196); experiment: RUNX1 binding intensity (PBM fluorescence), RUNX1 alone (arbitrary fluorescence units); higher = stronger binding; settings: RUNX1 concentration 2 nM; ETS1 concentration 0 nM
# Description: (§1)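 Cooperative gcPBM on 36-bp genomic probes with neighbouring ETS1 and RUNX1 sites. Recombinant human RUNX1 (2 nM) was incubated alone or with ETS1 (25 nM) and detected with anti-RUNX1 antibody plus Alexa488 secondary. Values are medians over 4 replicate spots; the RUNX1+ETS1 data were normalised to the RUNX1-only data. The probes sit in constant array flanks that are not printed.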
# ETS1 [3] = target: T1, ETS1; experiment: ETS1 binding intensity (PBM fluorescence) in presence of RUNX1, normalised to ETS1-only experiment (arbitrary fluorescence units); higher = stronger binding; settings: ETS1 concentration 1 nM; RUNX1 concentration 25 nM
# RUNX1 [4] = target: RUNX1 (UniProt Q01196); experiment: RUNX1 binding intensity (PBM fluorescence) in presence of ETS1, normalised to RUNX1-only experiment (arbitrary fluorescence units); higher = stronger binding; settings: RUNX1 concentration 2 nM; ETS1 concentration 25 nM
# Description: as §1
# 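Wherever RUNX1 binding intensity (PBM fluorescence) in presence of ETS1, normalised to RUNX1-only experiment is given: Full-length recombinant human ETS1 or RUNX1 bound to double-stranded 36-bp genomic probes on microarrays, detected by protein-specific primary antibody and Alexa488 secondary, spot fluorescence as median of four replicate spots.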
# 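Wherever RUNX1 binding intensity (PBM fluorescence), RUNX1 alone is given: Full-length recombinant human RUNX1 bound to double-stranded 36-bp genomic probes on a high-density microarray, scored as Alexa488 fluorescence per spot via anti-RUNX1 antibody, median of four replicate spots.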
# Chain of RUNX1 (Q01196 whole entry): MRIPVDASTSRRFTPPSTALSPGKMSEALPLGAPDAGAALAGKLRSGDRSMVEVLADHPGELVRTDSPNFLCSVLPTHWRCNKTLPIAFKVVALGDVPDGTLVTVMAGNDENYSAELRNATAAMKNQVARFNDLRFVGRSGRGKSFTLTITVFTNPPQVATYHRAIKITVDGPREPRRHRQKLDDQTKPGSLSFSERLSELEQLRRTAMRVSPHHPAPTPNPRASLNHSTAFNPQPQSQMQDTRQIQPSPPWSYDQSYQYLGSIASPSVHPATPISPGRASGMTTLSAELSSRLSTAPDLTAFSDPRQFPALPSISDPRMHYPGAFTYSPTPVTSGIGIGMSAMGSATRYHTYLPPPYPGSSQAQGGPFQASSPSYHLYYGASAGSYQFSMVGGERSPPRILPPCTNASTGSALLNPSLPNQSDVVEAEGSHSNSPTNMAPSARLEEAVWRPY
Sequence,ETS1 binding intensity (ETS1 [1]),RUNX1 binding intensity (RUNX1 [2]),ETS1 binding intensity (ETS1 [3]),RUNX1 binding intensity (RUNX1 [4])
TTACAGGGGCCGGAAGTGGCCTGCGGGCGGAGAAGT,21200,753,30900,2020
CATGACGAAGGGGAAGGATGTGGTTTGAGGGCAGCA,774,847,8460,1310
AGCTTGACGAAGGCTTCCTGTGGTTTGGGTTGATGT,486,824,964,1530
GTGGGGGTGACAGGATGCGGGTAGAGGGCTCAGCCA,1950,909,2770,1460
AATCATCAGGGAAATGCAAATCAAAACCACAATCAG,547,1480,1200,1300
ATCTTGGCCCATATCCTGTGGTGTTCTGCTAGAGGT,768,791,843,1290
GAAATGAAGGCCGGATGTCAGTAACCACAAACGAGC,7620,1040,47500,11000
CTCTTTCACAAAGGAAATGGAAACCACAAAGAGGAC,2140,1820,14700,3930
CTCACTCATCTGACTTCCTGCGGTTTACGACAACAG,1200,11100,1970,17400
GAAGCCAGGAAATGGTGCGTGTGCGGGGCCGGGCGC,982,663,1010,935
TCCCCGGCAGCTTCCTCGCCCCGACCGCAGTGTTCC,368,1780,798,1570
TTGACCCGGACGTGGACAAAAGACCGCAAAGGACGC,806,1100,3090,1540
GCTCGGAAATACCAATATTGGGCTGTGGTATTTGAA,412,911,626,953
GCTAAGAGCAGGAAATGATCTGGGAACCACCATCAC,2690,719,3070,918
CCCTCACCCCAGCTTTCCTGTGGTTAACCAAACCCC,518,7290,822,9960
CATGGGACCCGGAAGTGTGTGGTAAAGCGCCGGGGC,3590,896,9470,2350
ACGCGCTCCCTCACTTCCTGCGGCTTTTGGTCCCTC,1310,1880,1500,2800
CCGGGTAGGATCCGGTTGCCTTTCTGCGGTGGAGGA,410,848,798,1480
TAAATGTTTCCTAAAAGCTCTTTCATAAACCACAGT,390,970,669,884
ATGTCTTCCTGTACAGGAACTGGGTCCCAGCCGCAG,4120,745,4430,1510
CCAACAGTACCCTTCCTCCCTTAACCACAAGACTGA,445,5500,2090,6290

Sequence,ETS1 binding intensity (ETS1 [1]),RUNX1 binding intensity (RUNX1 [2]),ETS1 binding intensity (ETS1 [3]),RUNX1 binding intensity (RUNX1 [4])
GGTAAAGCAACAGGATGTGGGTGTCTGACTTACAAT,4330,700,6760,1790
AAACTACTTTCCTTCCTACCAAAACCACACTAAAGA,620,2140,844,1920
ACCCACTTCCTGTTAGAGCATCTTTGCAACCACAGG,2010,933,3230,3000
TGGTGCCAAACATCCGCTAGCCACAGAAAAACCGAC,778,826,1170,1640
CAGTGGCAGGAAGAGGTCAGAAACCACTCGTGGTGG,718,816,870,1100
CCATATCTGGCTTCCTAAGGAGGAACCACAAACCGT,375,1040,828,1080
GGGAGGTCACATCCTGCCCGCGGTCTCAGAAAAGCT,821,782,989,2080
TGTGTAAGAGGAAACACCAAAACCACAAATATGAAA,736,2080,3280,3530
GCGGGCAGGATCTTCCTGTGGTTTGCCTTGCCCACT,388,904,653,2190
ACATGGTCTCGCTTCCTGTTTACACCACAGAAAGCT,2820,1040,4140,1850
ACTTCACTTCCCAACCTCCCCTGTGGTTAGGTGTGG,365,1040,548,1220
CCAACACAGGAAATAATTTGAAACCACAATCAGAAA,1270,1290,4460,3290
GCGCAAGGATCCGGTTTGTTGTGGTGTGGGGAGGGG,517,814,503,1070
CCAAAATTGCCACGGAAACCACATCTTTCAGGCGAG,486,1520,687,1620
GCTTACACTTCCTCCCTGAACCCCTGCGGTTTCACA,511,4160,1960,10200
ATCATCTAGGAGACAGGATGTGGTTAGGGTGTTAAA,6360,1070,59800,7840
GGCCCAGGAAAGAGGCAGGGGTGCGGTTTCCCTCCG,394,1060,761,1480
GCGCAGGTCCCGGATGTTGCGGACAGTATGAGGCAA,3250,661,4560,1570
CTCACAGAAGAGGCAGGAAGTGGTTTGAGTTATCAT,9460,820,13700,1590
GGCTTCCGGCGGGGTACCCTCCTCTGTGGGCGGGGC,563,841,572,1750
GAAACAATTTCCTGTACCTCTGTGGTAAAAATGATA,1040,945,1650,2610

Sequence,ETS1 binding intensity (ETS1 [1]),RUNX1 binding intensity (RUNX1 [2]),ETS1 binding intensity (ETS1 [3]),RUNX1 binding intensity (RUNX1 [4])
GCGCCAGTCACCGTTTCCTGTGGTTTGCTGCCCGCC,1790,1050,3010,2810
GAGGACTTCCGGGTGGGTGTGATATCTGCGGGCCCG,848,760,677,1940
GGGCCCGGGCCAGGAAGTGGTTTTGCAGAGGTGTTT,4630,763,7660,1930
GGGAGGTGTCCAGGAAGTGGTTGGAGAGTCTGGTCT,2240,756,3340,1020
GACAGAGGAAACTAGGTGTGACAACCACAAACAGCT,432,882,651,785
CTCCATCTGCCCGGAAAACCGCAGCCGCCCCAACCT,841,28600,3690,34700
AGCCACATCCTGGACAAAAGCTGTGGTCTAGTAACC,430,911,556,2020
CCAGAGCACATCCTACACGCACCACAACCTGAAAAC,453,1250,396,1470
GTCCCCGACTTCCGCTCTCGGTTGGTGGTTGGCTTT,2370,894,3430,2590
GTGGGGAGAGGCAGGAAACCGCTGCCGCCGACGGGG,3550,807,4730,1030
TACCCCGCCGGAAGCCCCCTGCTCTGTGGGAACCGG,2480,894,3660,1270
GGGCGGGTGAGACCAGGATGTGGGTTCCCCCACCTT,1880,775,3540,1120
GAGGACTTCCGGGTGCGTGTGATATCTGCGGGCCCG,802,703,793,2110
GCACCCGGCACTACTTCCCGACCCGCATCCCCCGCC,689,1260,683,1320
TGCGAGCACCCGGAAGCCGCTTGCGGGCTCCCGGAG,2840,701,5620,999
AGCAGGAAGTATGTTGAAAGTCATAACCACAGCAAA,908,776,3050,1020
AACAAACCGGATGGGGTTCCCACCCGCAATCTTGTC,1700,830,4570,1970
GATACCCAGCCAGCGGAAGTGCGGTTAACTGCCCGA,4460,4990,18400,11100
TGTCTTCAGGAAGTGTAGCAGGTGTTGAGGTCAAGC,900,703,998,914
ACTATTTTTAGACTTCCCCACCCCGCAGTTTCAAGG,601,1270,554,1010
TGACGGCAGGCAGGATGTGGTGAGACAAATCCACTC,4070,904,8840,2660

Sequence,ETS1 binding intensity (ETS1 [1]),RUNX1 binding intensity (RUNX1 [2]),ETS1 binding intensity (ETS1 [3]),RUNX1 binding intensity (RUNX1 [4])
CTGTCCGCGACATCCGGGACCTGCGGGACCGCCGAT,1250,765,1470,1760
AGAGCAACAGGATGCAAATAACCACAAGCAAGAATA,920,1160,4180,3320
AGAACCACTTCCTCTCAGTAAACCACAGAGACTGTA,592,1790,1310,5880
GCACACCGGAACTCACACCTGAAACCACAGAACCAA,868,2180,4300,5220
TGGACGTAACACTCAGGAAGTGGTCAACCTTGCTGC,2630,820,5810,1340
ATATATCACCCCTTCCTTGCAAAACCACAAGACCAA,508,6030,1490,8230
AGCCCGGCTTCCGGCGCGTGCCGCTGCGGCTGCAGG,791,678,1030,1370
AGGGACCCGGATGTCTGGTCTGCGGCTGCTCCTCTA,1460,756,2120,1250
TGAGAGTAAAAAGGATGTGGTTTCCTTTCATTTTTT,1580,927,6790,2430
CCTCCTCCAGACCATCCTGGAAACCACTGCCGTTCT,561,1380,488,1360
TACTTCTTCCTGGCAGAGACCGGGAGTGCGGTCCGC,471,745,588,920
CTGGTTTCCAACATCCTGTGGGCGGCCTGGTTTCAG,1260,785,1270,2210
TCCCACATCCTGTGCTCGTGCAGTGGTTAGGCTCAA,562,793,608,2490
TGCAGTCGTGAAAAAGGAAGTGGTTAAAGTGGATAC,2880,836,9240,1520
CTTCACTATGCATCCTGTACTGCAACCACACCAAAC,587,1350,793,1910
GTTCAGCGGACGGCTTCCTGCGGCTTGCTGGGGCCG,361,724,462,1000
GCTCTGCAGGATGTGGCTGTGACCGCAGTGAGGAGC,1290,1520,11800,7480
GCTAAGGTGAAAGGAAGTGGGTTTTGTCTTTTTTTT,2500,854,4150,1340
